Shown are actives, neighbours in structure and some others; about 2.3% of the full set was active somewhere.
TMEM16A inh – TMEM16A chloride channel inhibitors, primary screen, cell-based, HTS; Anoctamin-1 (Mus musculus), Q8BHY3; HEK293 TMEM16A/YFP iodide influx fluorescence, ionomycin; normalized B-score (activity score, 25-100; higher = stronger inhibition) at 10 µM; hit rate 1.2% among 310,000; AID 588511, 2011;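 active = ratio plate-corrected score three or more library SD toward inhibition, starting fluorescence score within five deviations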;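 note: score derived from kinetic fluorescence span divided by baseline fluorescence per well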
TMEM16A act – TMEM16A chloride channel activators or potentiators, primary screen, cell-based, HTS; B-score at 10 µM; hit rate 0.3% among 340,000; HEK293 TMEM16A/YFP-H148Q/I152L, iodide quench fluorescence; hits give low values;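 active = fluorescence-ratio B-score plate-corrected deviation score at least 3 library SD below zero, with starting fluorescence score within 5 deviations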;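 note: channel opened by trigger with iodide after compound preincubation; score built on the fluorescence ratio of max minus min over baseline; more negative score means more quench and so TMEM16A activation or potentiation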
CHT allo act – CHT positive allosteric modulators, primary screen, cell-based, membrane potential dye, choline EC20 | High affinity choline transporter 1 (Homo sapiens), Q9GZV3 | CHT-expressing cells; hits give high values; LV-AA mutant CHT in HEK293 cells | B-score at 10 µM | hit rate 0.49% among 310,000;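 active = initial fluorescence not abnormally high and integrated response B-score, plate-corrected, over 3 SD above library mean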
Target sequence (Q9GZV3 whole entry, looked up): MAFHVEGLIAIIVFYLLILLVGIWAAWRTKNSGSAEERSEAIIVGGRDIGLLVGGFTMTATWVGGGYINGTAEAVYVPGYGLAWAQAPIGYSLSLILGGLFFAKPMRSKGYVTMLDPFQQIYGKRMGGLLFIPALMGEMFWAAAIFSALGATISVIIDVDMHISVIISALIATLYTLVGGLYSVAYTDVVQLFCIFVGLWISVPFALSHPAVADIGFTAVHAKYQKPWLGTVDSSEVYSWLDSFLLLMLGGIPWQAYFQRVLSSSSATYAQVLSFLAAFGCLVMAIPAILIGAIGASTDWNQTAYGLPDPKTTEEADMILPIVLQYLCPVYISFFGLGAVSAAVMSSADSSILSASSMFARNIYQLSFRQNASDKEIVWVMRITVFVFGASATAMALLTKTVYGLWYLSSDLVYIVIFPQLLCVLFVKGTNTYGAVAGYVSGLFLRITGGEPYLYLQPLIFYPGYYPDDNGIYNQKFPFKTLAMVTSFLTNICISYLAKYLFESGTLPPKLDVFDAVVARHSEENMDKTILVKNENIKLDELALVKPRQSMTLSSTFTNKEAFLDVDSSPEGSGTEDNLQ
CHT block – inhibitors of human choline transporter CHT | CHT-expressing cells, membrane potential dye, choline response; hits give low values | High affinity choline transporter 1 (Homo sapiens), Q9GZV3 | hit rate 0.86% among 310,000 | AID 488975, 2010 | B-score at 10 µM;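 active = B-score over 3 SD under the library average, and starting fluorescence ratio not unusually high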;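 note: choline stimulus applied at its EC90 after an EC20 pre-addition; B-score computed on integrated fluorescence ratio after choline addition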
Starred values were filed as active, the others as inactive; i = inactive; . = no result given.

SMILES	TMEM16A inh	TMEM16A act	CHT allo act	CHT block
CCN1CCN(c2nc(-c3ccncc3)nc3ccccc23)CC1	i	.	i	-6.94*
O=C(NC(Nc1ncc(S(=O)(=O)c2ccc([N+](=O)[O-])cc2)s1)(C(F)(F)F)C(F)(F)F)c1ccc(Cl)cc1	100*	i	i	i
O=C(Cc1ccc2c(c1)OCCO2)N1CCN(c2ccccc2)CC1	i	i	i	i
Cc1c(NC(=O)/C(C#N)=C/C2CC=CCC2)c(=O)n(-c2ccccc2)n1C (centres undefined)	i	i	i	i
O=C(COc1ccc2ccccc2c1Br)NCc1ccccn1	i	i	i	i
CCn1c(=O)n(CC(=O)Nc2ccc(F)cc2)c(=O)c2ccccc21	i	i	i	i
CCOc1ccc(CCNC(=O)C2CC(=O)N(c3ccccc3OCC)C2)cc1OCC (centres undefined)	i	i	i	i
Cc1ccc(-n2c(-c3ccc(Br)cc3)c[n+]3c2CCc2ccc4cccnc4c2-3)cc1	100*	i	i	i
CN(C(=O)COc1ccccc1C(=O)NCCOc1ccccc1)c1ccccc1	25*	i	i	i
Cc1ccccc1C(=O)N1CCC(C(=O)Nc2nc3ccc(F)cc3s2)CC1	25*	i	i	i
CCCCCCCCCCCCCCCC[N+](C)(C)CC	i	i	i	i
CCc1ccc(OCCNC(=O)c2ccccc2SCc2ccc(F)cc2)cc1	i	i	i	i
CC(C)CCNC(=O)CCCOc1ccccc1	i	-4.6*	i	i
O=C(NCc1ccc(Cl)cc1)c1n[nH]c([N+](=O)[O-])c1Cl	i	i	i	-8.52*
C#CCOCCOCCOCCNc1nc(N2CCN(C(=O)CCCCCCCCCCNC(=O)[C@H](CO)n3cc(CCCSC)nn3)CC2)nc(N2CCN(C(=O)CCCCCCCCCCNC(=O)[C@H](CCCN=C(N)N)n3cc(C[C@@H](C)CC)nn3)CC2)n1	25*	-32*	i	i
C/C(=N\Nc1nc2c(s1)CCCC2)c1ccc(Cl)cc1	i	-10.5*	i	i
CSc1nc2ccc(NS(=O)(=O)c3ccc(Br)s3)cc2s1	25*	i	i	i
CCCn1c(N)c(N(CCOC)C(=O)c2cc(C)cc(C)c2)c(=O)[nH]c1=O	i	i	i	i
N#CC(C#N)=C1C=CC=CN1/C(=C\c1ccccc1)C(=O)c1cccs1	i	i	i	i
O=C(/C=C/c1ccc(O)c(O)c1)c1ccccc1O	100*	i	i	i
CC(CC(=O)Nc1ccc(Cl)c([N+](=O)[O-])c1)c1ccccc1 (centres undefined)	100*	i	i	i
CCCCn1c(N)c(N(CC(C)C)C(=O)Cc2ccc(S(=O)(=O)N3CCOCC3)s2)c(=O)[nH]c1=O	.	-7.53*	.	.
O=C(CSc1nnc(CNC(=O)c2ccccc2F)o1)NC1CCCCC1	i	i	i	i
CC(C)(C)NCCOCCOc1ccccc1-c1ccccc1	i	i	i	i
CC(C)(C)c1cc(-c2ccccc2)n[nH]1	i	i	i	i
SMILES	TMEM16A inh	TMEM16A act	CHT allo act	CHT block
COc1ccc(CCNC(=S)NCCc2ccc(OC)c(OC)c2)cc1OC	25*	i	i	i
O=C(c1ccccc1)N1N=C(C(F)(F)F)CC1(O)c1ccc(F)cc1 (centres undefined)	100*	i	i	i
Cc1cccc[n+]1CC(=O)c1ccc2c(c1)OCCO2	i	i	i	i
CCNC(=S)NCc1ccc(Cl)cc1	i	-9.59*	i	i
CC[n+]1c(C)sc2sc3ccccc3c21	i	.	12.9*	i
COc1ccccc1N1CCN(CC(=O)Nc2ccccc2C(=O)NCCc2ccccc2)CC1	.	i	.	.
O=c1c2ccccc2nc(COc2ccccc2)n1/N=C/c1cn[nH]c1-c1ccccc1	i	-6.49*	i	i
COc1ccc(C(=O)NC2=Nc3ccccc3N=C(C)C2c2ccccc2)cc1 (centres undefined)	i	i	i	i
O=C(Cc1ccccc1F)Nc1nc(-c2cccs2)cs1	25*	i	i	i
COCCNC(=O)CSc1nc(N)c(NC(=O)c2ccccc2F)c(=O)[nH]1	i	i	i	i
CCOC(=O)C1(Cc2ccccc2C)CCCN(C(=O)c2ccccn2)C1 (centres undefined)	i	i	i	i
O=C(NCc1cccnc1)c1ccc(-c2ccc(Cl)cc2)o1	i	i	i	i
COc1ccc(C(=O)/C(C#N)=N/Nc2ccc([N+](=O)[O-])cc2)cc1	25*	i	i	i
O=C(Nc1ncc([N+](=O)[O-])s1)c1cccc([N+](=O)[O-])c1	100*	-4.64*	i	i
CN(c1ccccc1)c1cc(Br)nc(Br)c1	i	i	i	i
Cc1cc(C)n2nc(CCCO)nc2n1	i	i	i	i
O=C(CCNS(=O)(=O)c1ccc(Cl)cc1)Nc1ccncc1	i	i	i	i
O=C(CSCCc1ccccn1)Nc1cccnc1Cl	25*	i	i	i
Cc1cc(O)c(C(C)C)cc1N=Cc1ccccc1[N+](=O)[O-]	.	i	.	.
CC(C)(C)n1cnc2cc(NCc3ccc(Br)cc3)ccc21	i	-9.02*	i	i
COc1cccc(N2CCN(C(=O)CCCCCNc3nc(=S)[nH]c4ccccc34)CC2)c1	i	i	i	i
CCN1CCN(c2ccc(N3CCN(C(=O)c4ccc(Br)o4)CC3)nn2)CC1	i	i	i	i
O=C(Nc1ccc(Cl)c(S(=O)(=O)N2CCOCC2)c1)c1ccc(OCC2CCCO2)cc1 (centres undefined)	100*	i	i	i
CC(=O)C(Cc1ccccc1)NC(=O)CN1c2cccc3cccc(c23)S1(=O)=O (centres undefined)	.	-9.82*	.	.
